± gives the standard deviation of the averaged measurements. Whole data set: some 33,000 sequences, median “E-score (rank enrichment, -0.5 to 0.5)” near -0.0075, cut for the highest 2% near 0.23. The list comes from a sample in which the highest values are over-represented; it also holds similar and randomly drawn sequences.
test system: WT Max(13-93) synthetic (M65Nle); assay: PBM 8-mer E-score (E-score (rank enrichment, -0.5 to 0.5)); higher = stronger preferential binding
Description: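 Protein binding microarray (universal PBM chip covering all 10-mers in fixed probe flanks) with chemically synthesized human Max(13-93) bHLH-LZ analogs (not full-length Max) bearing noncanonical residues (hArg, Tha, Aib, Nle at 65) and aromatic Cys staples. Read-out per 8-mer (and its reverse complement): E-score (rank-based enrichment, -0.5 to 0.5) and Z-score of median probe intensity.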

Sequence | PBM 8-mer E-score
ACCATATG | 0.221 ± 0.0037
ATTGCCTC | 0.0622 ± 0.064
CGCGTGCC | 0.124 ± 0.062
CCATAGAA | 0.0354 ± 0.028
GAATGTGA | 0.0246 ± 0.0085
GCCATACA | 0.0396 ± 0.039
CAGACATC | -0.0722 ± 0.089
ATTTCGTG | 0.0519 ± 0.051
CAGAATAG | 0.0142 ± 0.048
GGACTGAC | -0.163 ± 0.079
CGATAACG | -0.0133 ± 0.18
AAAAATAT | 0.256 ± 0.017
AGCATGGG | 0.128 ± 0.096
ACCATCCA | 0.0359 ± 0.035
ATGCAACC | 0.244 ± 0.066
GTCTGGCA | -0.0283 ± 0.1
CGATCGTC | -0.278 ± 0.042
CTACTAAG | -0.104 ± 0.13
AAATGACG | 0.0648 ± 0.073
ACGTGCGG | 0.254 ± 0.056
AATTAAAG | 0.184 ± 0.068
AATAATAC | 0.211 ± 0.029
CTTTCGTC | 0.0247 ± 0.074
ATAGACGG | 0.103 ± 0.018
CCGCCCGG | -0.265 ± 0.039

Sequence | PBM 8-mer E-score
AAAAACAC | 0.251 ± 0.05
CACCTGAA | 0.166 ± 0.075
GCCCGAGC | 0.035 ± 0.06
CACGCATG | 0.184 ± 0.066
GAATTGCA | 0.06 ± 0.059
CGCGCAAG | -0.09 ± 0.021
GCATGCGC | 0.251 ± 0.056
GCTACGTA | 0.0754 ± 0.075
AGGTGGTC | -0.0706 ± 0.0051
AGTCTGGG | -0.106 ± 0.13
CACGCGAA | 0.0737 ± 0.06
AATACAAC | 0.233 ± 0.077
ACGTTTTC | 0.116 ± 0.034
CACATACA | 0.00143 ± 0.16
ATAAAGCA | 0.264 ± 0.046
TATGACGA | 0.0259 ± 0.072
CGTACACG | 0.257 ± 0.018
AGAAGTAG | 0.0117 ± 0.017
GACGTGAA | -0.138 ± 0.057
AGCGGAAA | -0.00668 ± 0.13
CTTACCGC | -0.13 ± 0.11
CACATGCG | 0.29 ± 0.047
ATCACATC | 0.065 ± 0.073
ACCTCGAT | -0.1167 ± 0.00076
ACCGGAAA | -0.104 ± 0.11

Sequence | PBM 8-mer E-score
AAATCTCG | 0.017 ± 0.054
AAAATTCG | 0.181 ± 0.015
TCAAACCA | 0.172 ± 0.063
CATGCAAG | 0.0946 ± 0.011
GAGCATAC | 0.00326 ± 0.079
GCCGAAAA | 0.0297 ± 0.015
CGAGCTGC | -0.214 ± 0.048
ATAGGCTA | 0.00221 ± 0.094
ATCACACA | 0.266 ± 0.071
GAACCCCC | -0.387 ± 0.031
ACGTGATA | 0.373 ± 0.04
AACTACAC | 0.282 ± 0.02
ATATCATA | 0.184 ± 0.031
ACTACAAC | 0.253 ± 0.024
ATAACCAC | 0.288 ± 0.07
CGCAAGAA | -0.121 ± 0.097
ATCAAGCA | 0.113 ± 0.0099
GGTTATCA | 0.232 ± 0.078
GAGCGCTA | -0.0703 ± 0.047
ATAGCGGC | -0.135 ± 0.21
CGGCAACA | -0.15 ± 0.01
AGGTGGGA | 0.0263 ± 0.046
CATAAATA | 0.313 ± 0.0091
AATGCGTA | 0.0374 ± 0.047
AATATGAC | 0.201 ± 0.057

Sequence | PBM 8-mer E-score
ATTACTAC | 0.264 ± 0.03
CAGCACCA | -0.0907 ± 0.0017
AACAAAAT | 0.301 ± 0.016
ACGTCGAC | 0.0127 ± 0.076
ACAAGTGA | 0.0895 ± 0.13
AAAACAAG | 0.122 ± 0.18
GAGGAAAA | 0.113 ± 0.23
ATCATATG | 0.233 ± 0.0053
ACATTGTA | 0.153 ± 0.06
AAAGCATG | 0.303 ± 0.017
AACAATAG | -0.112 ± 0.17
ACAGTATA | 0.134 ± 0.0089
ATAGGCGG | 0.057 ± 0.12
GACTACAC | 0.0803 ± 0.16
CACCGCGA | -0.226 ± 0.025
ATGTTTTG | 0.24 ± 0.066
AAATATGT | 0.124 ± 0.078
ATTAATAG | 0.263 ± 0.1
ATACCAAA | 0.124 ± 0.029
CTCCCAGA | -0.18 ± 0.049
ATATTATC | 0.138 ± 0.011
AACGTTTA | 0.146 ± 0.049
ACGCACAT | 0.267 ± 0.02
ACACGTGT | 0.487 ± 0.002
ATAAAAAG | 0.283 ± 0.11

Sequence | PBM 8-mer E-score
CCATTTTA | 0.0902 ± 0.15
GCGTGGTA | 0.215 ± 0.12
AAAAATTT | 0.14 ± 0.091
CCGTGTCA | 0.0378 ± 0.022
TTGCTAAA | -0.0675 ± 0.037
AATTAATG | 0.166 ± 0.16
AACCACGT | 0.392 ± 0.0086
ACCCCGTG | 0.0605 ± 0.035
ATTAATGA | 0.264 ± 0.076
CGTTTTCA | 0.106 ± 0.036
ATATTAGC | 0.124 ± 0.022
CACATATG | 0.185 ± 0.029
ATTGGACC | -0.0681 ± 0.039
CATTCCGG | -0.206 ± 0.049
CACATAAC | 0.108 ± 0.067
TAAGCTTA | 0.152 ± 0.0028
AAGTGATG | 0.0833 ± 0.02
CTGAAGGA | -0.0478 ± 0.038
CGCGACAC | 0.045 ± 0.063
ATGCGCAC | 0.102 ± 0.09
CAATCACA | 0.247 ± 0.019
GATTAAGA | 0.182 ± 0.054
GCGTGTCA | 0.223 ± 0.019
GCGTTTTA | 0.0184 ± 0.062
ACATCACG | 0.0554 ± 0.057

Sequence | PBM 8-mer E-score
ATCATTAG | 0.209 ± 0.02
AAATACGT | 0.152 ± 0.043
AAATGTGA | 0.026 ± 0.14
CGCCAACC | -0.101 ± 0.11
TGTACACA | 0.159 ± 0.071
ATGTGTGG | 0.148 ± 0.055
AAATAACA | 0.198 ± 0.039
ATATTCTC | 0.189 ± 0.055
AAACACGC | 0.24 ± 0.054
ACCTCCCA | 0.00978 ± 0.14
CAAATCGA | -0.0111 ± 0.037
CGTGGCCC | 0.0336 ± 0.14
CGACCCAG | -0.168 ± 0.1
TATATAAA | 0.196 ± 0.099
GGAAGTAA | 0.238 ± 0.048
CCGTGACG | -0.0153 ± 0.0018
ACAAACAA | 0.112 ± 0.0055
ACATGTAA | 0.317 ± 0.0085
GCAGACCA | -0.213 ± 0.1
CACGCGTG | 0.349 ± 0.015
CCTTCGAA | 0.0583 ± 0.015
TATATTCA | 0.151 ± 0.15
GAAACATC | 0.0695 ± 0.12
GACTATAA | 0.13 ± 0.0092
GAATGACA | 0.0853 ± 0.076

Sequence | PBM 8-mer E-score
CGATATAG | -0.0681 ± 0.07
AAAGGTGA | 0.0498 ± 0.1
ACGCGCGG | 0.118 ± 0.018
AAAGAGAT | -0.0586 ± 0.1
TAATGGTA | 0.0384 ± 0.1
CAAAACCC | 0.138 ± 0.027
CATTATTA | 0.262 ± 0.0081
ATGCAGTG | 0.0344 ± 0.068
TACGATAA | 0.194 ± 0.094
GCGTGACC | 0.075 ± 0.14
TCTTGGAA | -0.078 ± 0.026
CTAAAGCA | 0.0761 ± 0.037
GGGTGTTA | -0.0337 ± 0.14
GGACTGCC | -0.0905 ± 0.19
CAACCACA | -0.0966 ± 0.041
GTGTGCTA | 0.0416 ± 0.009
AAATAACG | 0.26 ± 0.0036
CAATAACA | 0.193 ± 0.046
ACCATGTA | 0.162 ± 0.065
GTCTCACA | 0.0533 ± 0.04
ATTATTAA | 0.172 ± 0.066
GTCTCTAA | -0.108 ± 0.17

Source: the supplement of paper PMC12636033
